Reference: the supplement of paper PMC3656093
± gives the standard deviation of the averaged measurements. Whole data set: some 1,900 compounds, median “CD40L-induced NF-kB luciferase activity, plate-corrected, relative to DMSO (0) and IKK inhibitor VII (-100) controls” near 0.032, cut for the lowest 2% near -26. The entries come from a sample that favours the lowest values as a whole.

system: BL2-NFkB-Luc; assay: CD40L-induced NF-kB luciferase activity, plate-corrected, relative to DMSO (0) and IKK inhibitor VII (-100) controls (% normalized activity); higher = more NF-kB reporter activity (less inhibition); conditions: 9.4 µM; stimulus: tCD40L 64 ng/ml; 4.5 h
Protocol: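 BL2 B cells with a stable NF-kB response-element luciferase reporter (BL2-NFkB-Luc), 384-well. Cells were pre-incubated with compound at 9.4 uM for 1 h at 37 C, then stimulated with 64 ng/ml trimerized CD40L for 4.5 h; luciferase was read with Steady-Glo. Signal was normalised per plate in Genedata (median DMSO neutral control = 0, median IKK inhibitor VII at 50 uM = -100) with Assay Median plate-pattern correction; duplicate plates.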

| SMILES | CD40L-induced NF-kB luciferase activity |
| --- | --- |
| C[C@H]1OC[C@@H](C[N+](C)(C)C)O1 | -0.99 ± 1.9 |
| CC12CN3CC(C)(CN(C1)C3c1cccs1)C2O (stereo not drawn) | -2.02 ± 2.9 |
| O=C1CSC2N1CCNC21CCCCC1 (stereo not drawn) | -1.57 ± 5.5 |
| C[C@]12CCC(=O)C=C1CCC1C2CC[C@@]2(C)C1CC[C@@]2(O)CC#N (stereo partly drawn) | -0.607 ± 3.7 |
| O=C1C=Cc2ccccc2C1=O | 4.88 ± 5.5 |
| CN1[C@@H]2CC[C@H]1CC(OC(=O)C1C=Nc3ccccc31)C2 (stereo partly drawn) | -2.21 ± 6.7 |
| COc1ccc(CCN2CCC(Nc3nc4ccccc4n3Cc3ccc(F)cc3)CC2)cc1 | -4.18 ± 3.9 |
| CC[C@H]1CN2CCc3cc(OC)c(OC)cc3[C@@H]2C[C@@H]1C[C@H]1NCCc2cc(OC)c(OC)cc21 | -93.93 ± 0.21 |
| CCCC(=O)OCC[N+](C)(C)C | -5.48 ± 4.7 |
| C[C@@H]1O[C@@H](O[C@H]2C[C@@H](O)[C@]3(CO)[C@H]4[C@H](O)C[C@]5(C)[C@@H](C6=CC(=O)OC6)CC[C@]5(O)[C@@H]4CC[C@]3(O)C2)[C@H](O)[C@H](O)[C@H]1O | -78.94 ± 0.33 |
| CN1C2CCC1CC(OC(=O)c1ccc(Cl)cc1)C2 (stereo not drawn) | -2.24 ± 2.5 |
| CC12CC[C@H]3[C@@H](CCC4(O)C[C@H](O)CCC34C=NNC(=O)Cc3ccccc3)C1(O)CCC2C1=CC(=O)OC1 (stereo partly drawn) | -1.26 ± 0.48 |
| CC(C)C[C@H](NC(=O)[C@@H]1CCCN1C(=O)[C@@H](N)Cc1ccc(O)cc1)C(=O)NCC(N)=O | -28.7 ± 4.1 |
| CN[C@H](C)[C@H](O)c1ccccc1 | -2.12 ± 1.3 |
| COc1ccc(CN2CC3CC(C2)c2cccc(=O)n2C3)cc1OC (stereo not drawn) | -5.62 ± 3.4 |
| CC(C)(C)NCC(O)c1cc(Cl)c(N)c(Cl)c1 (stereo not drawn) | -3.51 ± 17 |
| COc1ccc(OCC(=O)N2c3ccc(C)cc3C3CN(C)CCC32)cc1 (stereo not drawn) | 0.261 ± 0.6 |
| CC(C)C[C@H]1C(=O)N2CCC[C@H]2[C@]2(O)O[C@](NC(=O)[C@@H]3C=C4c5cccc6[nH]c(Br)c(c56)CC4N(C)C3)(C(C)C)C(=O)N12 (stereo partly drawn) | 3.22 ± 1.5 |
| CCCC[N+]1(C)[C@@H]2CC(OC(=O)[C@H](CO)c3ccccc3)C[C@H]1[C@@H]1O[C@@H]12 (stereo partly drawn) | -0.479 ± 2.2 |
| CCN(CC)C(=O)N[C@H]1C[C@@H]2c3cccc4[nH]cc(c34)C[C@H]2N(C)C1 | -15 ± 8.3 |
| CN(C)[C@@H]1C(=O)C(C(N)=O)C(=O)[C@@]2(O)C(=O)C3C(=O)c4c(O)cccc4[C@@](C)(O)[C@H]3[C@H](O)[C@@H]12 (stereo partly drawn) | 0.102 ± 0.97 |
| Cc1ccc2c(c1)C1CN(C)CCC1N2C(=O)Nc1cccc(Cl)c1 (stereo not drawn) | -6.16 ± 2.1 |
| c1ccc2c(c1)[nH]c1cnccc12 | -5 ± 7.4 |
| COc1cc([C@@H]2c3cc4c(cc3[C@H](O)[C@H]3COC(=O)[C@H]23)OCO4)cc(OC)c1OC | -50.7 ± 3 |
| c1ccc2c3c([nH]c2c1)CNCC3 | -0.0865 ± 4.1 |
| O=C1C(=O)c2ccccc2-c2ccccc21 | -94.61 ± 0.41 |
| C[C@@H]1O[C@@H](O[C@H]2C[C@@H](O)[C@]3(CO)[C@H]4[C@H](O)C[C@]5(C)[C@@H](C6COC(=O)C6)CC[C@]5(O)[C@@H]4CC[C@]3(O)C2)[C@H](O)[C@H](O)[C@H]1O (stereo partly drawn) | 2.54 ± 3.8 |
| CCC1(c2ccccc2)C(=O)N(COC)C(=O)N(COC)C1=O | -30.1 ± 1.2 |
